# Assay results from PubChem BioAssay AID1159580 (chemical genetic matrix, 2015).
# The whole screen tested about 5,500 compounds, of which about 2,000 (36%) were called active. About 18% were inconclusive and are not listed. Some of the results follow. Values without a mark were called inactive. Cut-off read from the data, not from the text of the source: active = normalized growth mostly below about 0.91 (no sharp cut-off); inconclusive = no clear call, values can overlap the other calls; inactive = mostly above about 0.92.
# Assay: chemical genetic growth profiling, strain panel (AID 1159580);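 note: tested at 20 µM; growth read once vehicle control cultures reached saturation at 30 °C; 1 = growth at the plate median or of vehicle wells; lower values mean less growth of the strain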
# Conditions: growth OD
smiles,measurement,setting,value
CC[C@@]1(O)C(=O)OCc2c1cc1n(c2=O)Cc2cc3ccccc3nc2-1,normalized growth,"S. cerevisiae deletion strains, locus YJR066W, strain TOR1, stronger effect = lower value",0.665 (active)
same,normalized growth,"S. cerevisiae deletion strains, locus YJR075W, strain HOC1, stronger effect = lower value",0.88
same,normalized growth,"S. cerevisiae deletion strains, locus YKL009W, strain mrt4, stronger effect = lower value",0.936
same,normalized growth,"S. cerevisiae deletion strains, locus YKL068W, stronger effect = lower value",0.951
same,normalized growth,"S. cerevisiae deletion strains, locus YKL085W, strain MDH1 (second series), stronger effect = lower value",0.796 (active)
same,normalized growth,"S. cerevisiae deletion strains, locus YKL085W, strain MDH1, stronger effect = lower value",0.796 (active)
same,normalized growth,"S. cerevisiae deletion strains, locus YKL160W, strain elf1, stronger effect = lower value",0.965
same,normalized growth,"S. cerevisiae deletion strains, locus YKL190W, strain CNB1, stronger effect = lower value",0.948
same,normalized growth,"S. cerevisiae deletion strains, locus YKR001C, strain vps1, stronger effect = lower value",0.549 (active)
same,normalized growth,"S. cerevisiae deletion strains, locus YKR026C, strain gcn3, stronger effect = lower value",0.919 (active)
same,normalized growth,"S. cerevisiae deletion strains, locus YKR091W, strain srl3, stronger effect = lower value",0.914 (active)
same,normalized growth,"S. cerevisiae deletion strains, locus YLL001W, strain dnm1, stronger effect = lower value",0.831 (active)
same,normalized growth,"S. cerevisiae deletion strains, locus YLL026W, stronger effect = lower value",0.727 (active)
same,normalized growth,"S. cerevisiae deletion strains, locus YLL041C, strain sdh2, stronger effect = lower value",0.924 (active)
same,normalized growth,"S. cerevisiae deletion strains, locus YLR027C, strain aat2, stronger effect = lower value",0.653 (active)
same,normalized growth,"S. cerevisiae deletion strains, locus YLR039C, strain RIC1, stronger effect = lower value",0.692
same,normalized growth,"S. cerevisiae deletion strains, locus YLR058C, strain SHM2, stronger effect = lower value",0.881 (active)
same,normalized growth,"S. cerevisiae deletion strains, locus YLR102C, strain apc9, stronger effect = lower value",0.913 (active)
same,normalized growth,"S. cerevisiae deletion strains, locus YLR113W, strain HOG1, stronger effect = lower value",0.711 (active)
same,normalized growth,"S. cerevisiae deletion strains, locus YLR221C, strain rsa3, stronger effect = lower value",0.693 (active)
same,normalized growth,"S. cerevisiae deletion strains, locus YLR258W, strain gsy2, stronger effect = lower value",0.78 (active)
same,normalized growth,"S. cerevisiae deletion strains, locus YLR262C, strain YPT6 (second series), stronger effect = lower value",0.484 (active)
same,normalized growth,"S. cerevisiae deletion strains, locus YLR262C, strain YPT6, stronger effect = lower value",0.662
same,normalized growth,"S. cerevisiae deletion strains, locus YLR268W, strain sec22, stronger effect = lower value",0.63 (active)
same,normalized growth,"S. cerevisiae deletion strains, locus YLR320W, strain mms22, stronger effect = lower value",0.108 (active)
same,normalized growth,"S. cerevisiae deletion strains, locus YLR330W, strain CHS5, stronger effect = lower value",0.893 (active)
same,normalized growth,"S. cerevisiae deletion strains, locus YLR342W, strain FKS1 (second series), stronger effect = lower value",0.732 (active)
same,normalized growth,"S. cerevisiae deletion strains, locus YLR342W, strain FKS1, stronger effect = lower value",0.647 (active)
same,normalized growth,"S. cerevisiae deletion strains, locus YLR357W, strain rsc2, stronger effect = lower value",1
same,normalized growth,"S. cerevisiae deletion strains, locus YLR370C, strain arc18, stronger effect = lower value",0.832 (active)
same,normalized growth,"S. cerevisiae deletion strains, locus YLR371W, strain rom2, stronger effect = lower value",0.929
same,normalized growth,"S. cerevisiae deletion strains, locus YLR384C, strain iki3, stronger effect = lower value",0.96
same,normalized growth,"S. cerevisiae deletion strains, locus YLR418C, strain cdc73, stronger effect = lower value",0.857
same,normalized growth,"S. cerevisiae deletion strains, locus YML016C, strain PPZ1, stronger effect = lower value",0.998
same,normalized growth,"S. cerevisiae deletion strains, locus YML032C, strain rad52, stronger effect = lower value",0.0917 (active)
same,normalized growth,"S. cerevisiae deletion strains, locus YML120C, strain ndi1, stronger effect = lower value",0.868 (active)
same,normalized growth,"S. cerevisiae deletion strains, locus YML124C, strain tub3, stronger effect = lower value",0.903 (active)
same,normalized growth,"S. cerevisiae deletion strains, locus YMR058W, strain fet3, stronger effect = lower value",0.705 (active)
same,normalized growth,"S. cerevisiae deletion strains, locus YMR078C, strain ctf18, stronger effect = lower value",0.111 (active)
same,normalized growth,"S. cerevisiae deletion strains, locus YMR125W, strain sto1, stronger effect = lower value",0.856 (active)
same,normalized growth,"S. cerevisiae deletion strains, locus YMR129W, stronger effect = lower value",0.893 (active)
same,normalized growth,"S. cerevisiae deletion strains, locus YMR205C, strain PFK2, stronger effect = lower value",0.798 (active)
same,normalized growth,"S. cerevisiae deletion strains, locus YMR223W, strain ubp8, stronger effect = lower value",0.671 (active)
same,normalized growth,"S. cerevisiae deletion strains, locus YMR231W, strain pep5, stronger effect = lower value",0.268 (active)
same,normalized growth,"S. cerevisiae deletion strains, locus YMR263W, strain SAP30, stronger effect = lower value",0.847 (active)
same,normalized growth,"S. cerevisiae deletion strains, locus YMR307W, strain GAS1, stronger effect = lower value",0.461 (active)
same,normalized growth,"S. cerevisiae deletion strains, locus YNL067W, strain RPL9B, stronger effect = lower value",0.781 (active)
same,normalized growth,"S. cerevisiae deletion strains, locus YNL071W, strain lat1, stronger effect = lower value",0.744 (active)
same,normalized growth,"S. cerevisiae deletion strains, locus YNL128W, strain TEP1, stronger effect = lower value",0.937
same,normalized growth,"S. cerevisiae deletion strains, locus YNL153C, strain GIM3, stronger effect = lower value",0.892
same,normalized growth,"S. cerevisiae deletion strains, locus YNL183C, strain NPR1, stronger effect = lower value",0.643 (active)
same,normalized growth,"S. cerevisiae deletion strains, locus YNL209W, strain ssb2, stronger effect = lower value",0.87 (active)
same,normalized growth,"S. cerevisiae deletion strains, locus YNL233W, strain BNI4, stronger effect = lower value",0.804 (active)
same,normalized growth,"S. cerevisiae deletion strains, locus YNL248C, strain rpa49, stronger effect = lower value",0.679 (active)
same,normalized growth,"S. cerevisiae deletion strains, locus YNL250W, strain rad50, stronger effect = lower value",0.152 (active)
same,normalized growth,"S. cerevisiae deletion strains, locus YNL271C, strain bni1, stronger effect = lower value",0.814 (active)
same,normalized growth,"S. cerevisiae deletion strains, locus YNL298W, strain CLA4, stronger effect = lower value",0.74 (active)
same,normalized growth,"S. cerevisiae deletion strains, locus YNL307C, strain MCK1, stronger effect = lower value",0.505 (active)
same,normalized growth,"S. cerevisiae deletion strains, locus YNL322C, strain KRE1 (second series), stronger effect = lower value",0.465 (active)
same,normalized growth,"S. cerevisiae deletion strains, locus YNR049C, strain mso1, stronger effect = lower value",0.947
same,normalized growth,"S. cerevisiae deletion strains, locus YNR052C, strain pop2, stronger effect = lower value",0.207 (active)
same,normalized growth,"S. cerevisiae deletion strains, locus YOL006C, strain TOP1, stronger effect = lower value",0.971
same,normalized growth,"S. cerevisiae deletion strains, locus YOL012C, strain htz1",0.487
same,normalized growth,"S. cerevisiae deletion strains, locus YOL147C, strain pex11, stronger effect = lower value",0.807 (active)
same,normalized growth,"S. cerevisiae deletion strains, locus YOR001W, strain rrp6, stronger effect = lower value",0.847 (active)
same,normalized growth,"S. cerevisiae deletion strains, locus YOR061W, strain CKA2, stronger effect = lower value",0.912
same,normalized growth,"S. cerevisiae deletion strains, locus YOR069W, strain VPS5, stronger effect = lower value",0.883 (active)
same,normalized growth,"S. cerevisiae deletion strains, locus YOR070C, strain gyp1, stronger effect = lower value",0.739 (active)
same,normalized growth,"S. cerevisiae deletion strains, locus YOR080W, strain dia2, stronger effect = lower value",0.543 (active)
same,normalized growth,"S. cerevisiae deletion strains, locus YOR083W, strain WHI5, stronger effect = lower value",0.814 (active)
same,normalized growth,"S. cerevisiae deletion strains, locus YOR106W, strain vam3, stronger effect = lower value",0.366 (active)
same,normalized growth,"S. cerevisiae deletion strains, locus YOR136W, strain idh2, stronger effect = lower value",0.915 (active)
same,normalized growth,"S. cerevisiae deletion strains, locus YOR144C, strain elg1, stronger effect = lower value",0.542 (active)
same,normalized growth,"S. cerevisiae deletion strains, locus YOR184W, strain ser1, stronger effect = lower value",0.67 (active)
same,normalized growth,"S. cerevisiae deletion strains, locus YOR231W, strain MKK1, stronger effect = lower value",0.78 (active)
same,normalized growth,"S. cerevisiae deletion strains, locus YOR265W, strain rbl2, stronger effect = lower value",0.796 (active)
same,normalized growth,"S. cerevisiae deletion strains, locus YOR270C, strain vph1, stronger effect = lower value",0.576 (active)
same,normalized growth,"S. cerevisiae deletion strains, locus YOR290C, strain snf2, stronger effect = lower value",0.746 (active)
same,normalized growth,"S. cerevisiae deletion strains, locus YOR316C, strain cot1, stronger effect = lower value",0.942
same,normalized growth,"S. cerevisiae deletion strains, locus YPL051W, strain arl3, stronger effect = lower value",0.828 (active)
same,normalized growth,"S. cerevisiae deletion strains, locus YPL078C, strain atp4, stronger effect = lower value",0.868 (active)
same,normalized growth,"S. cerevisiae deletion strains, locus YPL106C, strain sse1, stronger effect = lower value",0.879
same,normalized growth,"S. cerevisiae deletion strains, locus YPL240C, strain hsp82, stronger effect = lower value",0.857 (active)
same,normalized growth,"S. cerevisiae deletion strains, locus YPL256C, strain CLN2, stronger effect = lower value",0.784 (active)
same,normalized growth,"S. cerevisiae deletion strains, locus YPR119W, strain clb2, stronger effect = lower value",0.893 (active)
same,normalized growth,"S. cerevisiae deletion strains, locus YPR141C, strain kar3, stronger effect = lower value",0.836 (active)
same,normalized growth,"S. cerevisiae deletion strains, locus YPR163C, strain tif3, stronger effect = lower value",0.276 (active)
same,normalized growth,"S. cerevisiae deletion strains, locus YPR167C, strain met16, stronger effect = lower value",0.795 (active)
same,normalized growth,"S. cerevisiae deletion strains, strain wtn01, stronger effect = lower value",0.739 (active)
same,normalized growth,"S. cerevisiae strains, strain wild type, stronger effect = lower value",0.892 (active)
